Measurements as given in PubChem BioAssay AID1159580 (chemical genetic matrix, 2015).
Screen size: about 5,500 compounds; about 2,000 (36%) were called active. Another 18% or so got no clear call; they are omitted. Rule as the data show it: active = normalized growth mostly below about 0.91 (no sharp cut-off); inconclusive = no clear call, values can overlap the other calls; inactive = mostly above about 0.92. The list shows a part of the results.

Experiment: chemical genetic growth profiling, strain panel (AID 1159580);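 also: tested at 20 µM; growth read once vehicle control cultures reached saturation at 30 °C; 1 = growth at the plate median or of vehicle wells; lower values mean less growth of the strain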
Conditions: S. cerevisiae deletion strains, growth OD

Measured: normalized growth

NC(=O)c1cc(N2CC2)c([N+](=O)[O-])cc1[N+](=O)[O-]
inactive: locus YAL040C, strain CLN3, hits give low values 1 | locus YCL061C, strain MRC1 (second series), hits give low values 0.994 | locus YDR363W, strain ESC2, hits give low values 0.993 | locus YER002W, strain NOP16, hits give low values 1.02 | locus YMR263W, strain SAP30, hits give low values 1 | locus YMR307W, strain GAS1, hits give low values 0.986 | locus YNL175C, strain NOP13, hits give low values 1.02 | locus YNL197C, strain WHI3, hits give low values 1 | locus YNL224C, strain SQS1, hits give low values 0.997 | locus YOR083W, strain WHI5 (second series), hits give low values 1.01
